Tests used:
[1] = target: Calcium/calmodulin-dependent protein kinase type II subunit alpha (Homo sapiens) (UniProt Q9UQM7); details: at 1 µM;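 also: reported value is a mean percent inhibition of CAMK2A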
[2] = target: Calcium/calmodulin-dependent protein kinase type II subunit delta (Homo sapiens) (UniProt Q13557); details: at 0.1 µM
[3] = target: Calcium/calmodulin-dependent protein kinase type II subunit delta (Homo sapiens) (UniProt Q13557); details: at 1 µM
[4] = target: T1, Calcium/calmodulin-dependent protein kinase type IV (Homo sapiens) (UniProt Q16566); details: at 0.1 µM
T1 sequence (whole entry): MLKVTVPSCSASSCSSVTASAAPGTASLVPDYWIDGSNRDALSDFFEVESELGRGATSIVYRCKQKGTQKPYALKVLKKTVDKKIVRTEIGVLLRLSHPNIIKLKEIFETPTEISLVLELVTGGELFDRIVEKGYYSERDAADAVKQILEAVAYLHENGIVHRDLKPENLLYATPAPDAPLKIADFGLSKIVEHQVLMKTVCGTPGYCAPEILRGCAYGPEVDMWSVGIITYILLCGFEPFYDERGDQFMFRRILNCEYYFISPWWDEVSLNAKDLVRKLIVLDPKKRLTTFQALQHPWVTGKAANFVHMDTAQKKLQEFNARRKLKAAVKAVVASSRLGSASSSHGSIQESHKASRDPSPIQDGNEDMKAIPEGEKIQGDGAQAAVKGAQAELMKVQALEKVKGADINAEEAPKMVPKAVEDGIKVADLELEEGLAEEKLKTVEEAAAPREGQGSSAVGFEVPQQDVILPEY

[5] = target: T1, Calcium/calmodulin-dependent protein kinase type IV (Homo sapiens); details: at 1 µM
[6] = target: T2, Serine/threonine-protein kinase Chk1 (Homo sapiens) (UniProt O14757); details: at 0.1 µM
T2 sequence (whole entry): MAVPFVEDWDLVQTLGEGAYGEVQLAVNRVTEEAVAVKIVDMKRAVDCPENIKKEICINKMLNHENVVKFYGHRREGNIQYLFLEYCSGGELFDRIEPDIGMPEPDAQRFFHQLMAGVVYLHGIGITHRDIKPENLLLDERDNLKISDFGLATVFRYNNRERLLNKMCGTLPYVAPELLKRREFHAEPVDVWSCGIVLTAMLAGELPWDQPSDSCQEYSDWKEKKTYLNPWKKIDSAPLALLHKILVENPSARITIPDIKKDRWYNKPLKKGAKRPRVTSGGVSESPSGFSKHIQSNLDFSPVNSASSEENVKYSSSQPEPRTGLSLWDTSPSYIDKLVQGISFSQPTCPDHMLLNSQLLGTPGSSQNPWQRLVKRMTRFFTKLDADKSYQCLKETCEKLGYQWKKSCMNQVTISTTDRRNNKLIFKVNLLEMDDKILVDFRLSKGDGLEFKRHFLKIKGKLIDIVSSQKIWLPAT

[7] = target: T2, Serine/threonine-protein kinase Chk1 (Homo sapiens); details: at 1 µM
[8] = target: Serine/threonine-protein kinase Chk2 (Homo sapiens) (UniProt O96017); details: at 0.1 µM
[9] = target: Serine/threonine-protein kinase Chk2 (Homo sapiens) (UniProt O96017); details: at 1 µM
[10] = target: Death-associated protein kinase 1 (Homo sapiens) (UniProt P53355); details: at 0.1 µM
[11] = target: Death-associated protein kinase 1 (Homo sapiens) (UniProt P53355); details: at 1 µM
[12] = target: T3, Serine/threonine-protein kinase DCLK2 (Homo sapiens) (UniProt Q8N568); details: at 0.1 µM
T3 sequence (whole entry): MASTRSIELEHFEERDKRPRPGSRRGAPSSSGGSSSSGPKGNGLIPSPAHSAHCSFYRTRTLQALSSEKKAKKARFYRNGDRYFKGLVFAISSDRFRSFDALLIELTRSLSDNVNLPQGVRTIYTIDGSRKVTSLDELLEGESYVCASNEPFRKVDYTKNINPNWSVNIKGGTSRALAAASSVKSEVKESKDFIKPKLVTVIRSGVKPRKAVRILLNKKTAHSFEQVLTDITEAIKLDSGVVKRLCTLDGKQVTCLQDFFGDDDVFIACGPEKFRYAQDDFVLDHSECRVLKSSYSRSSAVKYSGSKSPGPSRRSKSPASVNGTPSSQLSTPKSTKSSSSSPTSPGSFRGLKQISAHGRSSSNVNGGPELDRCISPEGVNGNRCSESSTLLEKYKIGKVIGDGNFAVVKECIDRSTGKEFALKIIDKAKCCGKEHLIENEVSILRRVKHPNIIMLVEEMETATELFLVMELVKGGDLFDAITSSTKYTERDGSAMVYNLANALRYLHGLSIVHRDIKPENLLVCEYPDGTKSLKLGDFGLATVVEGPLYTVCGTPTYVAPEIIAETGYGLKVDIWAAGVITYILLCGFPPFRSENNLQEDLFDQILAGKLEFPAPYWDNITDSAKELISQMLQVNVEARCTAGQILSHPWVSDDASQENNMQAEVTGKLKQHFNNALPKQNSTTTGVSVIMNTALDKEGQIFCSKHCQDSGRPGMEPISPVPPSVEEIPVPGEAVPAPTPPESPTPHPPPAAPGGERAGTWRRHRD

[13] = target: T3, Serine/threonine-protein kinase DCLK2 (Homo sapiens); details: at 1 µM
[14] = target: MAP kinase-activated protein kinase 2 (Homo sapiens) (UniProt P49137); details: at 0.1 µM
[15] = target: MAP kinase-activated protein kinase 2 (Homo sapiens) (UniProt P49137); details: at 1 µM
[16] = target: MAP kinase-activated protein kinase 3 (Homo sapiens) (UniProt Q16644); details: at 0.1 µM
[17] = target: MAP kinase-activated protein kinase 3 (Homo sapiens) (UniProt Q16644); details: at 1 µM
[18] = target: Serine/threonine-protein kinase MARK1 (Homo sapiens) (UniProt Q9P0L2); details: at 0.1 µM
[19] = target: Serine/threonine-protein kinase MARK1 (Homo sapiens) (UniProt Q9P0L2); details: at 1 µM
[20] = target: MAP/microtubule affinity-regulating kinase 3 (Homo sapiens) (UniProt P27448); details: at 0.1 µM;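 also: mean percent inhibition of MARK3 kinase activity, measured within the GSK PKIS screening panel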
MAP/microtubule affinity-regulating kinase 3 (Homo sapiens), sequence (P27448 whole entry, looked up): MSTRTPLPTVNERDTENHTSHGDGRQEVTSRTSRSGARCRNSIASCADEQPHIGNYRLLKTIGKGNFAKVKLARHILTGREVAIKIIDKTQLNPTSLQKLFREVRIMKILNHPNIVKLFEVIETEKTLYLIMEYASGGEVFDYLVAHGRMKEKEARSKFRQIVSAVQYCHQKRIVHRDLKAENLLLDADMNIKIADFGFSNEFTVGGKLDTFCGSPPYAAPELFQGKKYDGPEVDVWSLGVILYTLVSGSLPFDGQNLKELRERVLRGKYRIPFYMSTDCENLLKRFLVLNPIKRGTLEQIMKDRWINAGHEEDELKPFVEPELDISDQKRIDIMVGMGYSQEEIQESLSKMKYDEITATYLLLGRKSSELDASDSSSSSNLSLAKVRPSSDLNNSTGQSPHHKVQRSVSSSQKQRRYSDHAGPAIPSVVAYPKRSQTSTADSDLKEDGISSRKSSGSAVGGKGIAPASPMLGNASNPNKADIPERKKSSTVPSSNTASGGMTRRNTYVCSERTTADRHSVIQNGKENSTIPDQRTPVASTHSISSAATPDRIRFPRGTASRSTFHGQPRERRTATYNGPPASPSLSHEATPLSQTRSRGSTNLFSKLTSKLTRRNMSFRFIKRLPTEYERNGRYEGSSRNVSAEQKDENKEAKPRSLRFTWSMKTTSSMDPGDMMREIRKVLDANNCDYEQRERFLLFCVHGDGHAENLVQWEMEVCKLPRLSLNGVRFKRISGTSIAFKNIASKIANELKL

Death-associated protein kinase 1 (Homo sapiens), sequence (P53355 whole entry, looked up): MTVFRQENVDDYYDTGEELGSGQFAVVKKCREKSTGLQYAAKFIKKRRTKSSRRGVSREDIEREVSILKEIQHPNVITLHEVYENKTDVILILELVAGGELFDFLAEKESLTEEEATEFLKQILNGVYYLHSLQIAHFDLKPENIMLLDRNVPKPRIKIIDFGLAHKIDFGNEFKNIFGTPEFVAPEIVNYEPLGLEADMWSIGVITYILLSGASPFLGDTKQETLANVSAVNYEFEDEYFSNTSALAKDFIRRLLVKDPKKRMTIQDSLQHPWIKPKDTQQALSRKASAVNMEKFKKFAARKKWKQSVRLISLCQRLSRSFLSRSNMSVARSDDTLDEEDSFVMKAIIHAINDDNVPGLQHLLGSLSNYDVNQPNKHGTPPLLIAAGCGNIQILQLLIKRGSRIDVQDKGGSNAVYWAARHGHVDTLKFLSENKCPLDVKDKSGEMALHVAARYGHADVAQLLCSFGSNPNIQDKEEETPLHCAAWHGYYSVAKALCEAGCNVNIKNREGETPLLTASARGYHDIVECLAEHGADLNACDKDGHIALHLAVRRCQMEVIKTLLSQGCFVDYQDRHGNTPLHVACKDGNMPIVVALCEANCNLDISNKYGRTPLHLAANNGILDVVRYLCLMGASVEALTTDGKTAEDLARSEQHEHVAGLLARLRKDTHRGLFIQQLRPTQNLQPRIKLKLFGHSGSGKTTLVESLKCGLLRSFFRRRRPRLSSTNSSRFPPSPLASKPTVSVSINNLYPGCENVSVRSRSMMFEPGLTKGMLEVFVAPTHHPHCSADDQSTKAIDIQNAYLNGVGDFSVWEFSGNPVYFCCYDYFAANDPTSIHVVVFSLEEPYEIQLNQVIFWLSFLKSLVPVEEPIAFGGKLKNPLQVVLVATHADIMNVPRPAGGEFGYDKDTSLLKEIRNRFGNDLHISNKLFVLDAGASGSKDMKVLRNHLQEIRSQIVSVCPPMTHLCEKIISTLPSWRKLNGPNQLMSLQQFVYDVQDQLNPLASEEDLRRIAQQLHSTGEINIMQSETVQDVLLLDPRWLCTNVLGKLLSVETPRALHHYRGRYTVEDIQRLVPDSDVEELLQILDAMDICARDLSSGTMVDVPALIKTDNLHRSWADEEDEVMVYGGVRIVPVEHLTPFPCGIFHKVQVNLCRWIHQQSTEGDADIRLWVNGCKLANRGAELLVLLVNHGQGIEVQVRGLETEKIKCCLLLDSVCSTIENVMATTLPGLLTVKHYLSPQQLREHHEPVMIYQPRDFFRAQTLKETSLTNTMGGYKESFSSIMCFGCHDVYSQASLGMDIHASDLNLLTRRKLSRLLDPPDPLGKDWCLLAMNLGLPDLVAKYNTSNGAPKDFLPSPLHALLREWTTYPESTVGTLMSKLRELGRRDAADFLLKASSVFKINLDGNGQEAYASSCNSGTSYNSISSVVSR
Calcium/calmodulin-dependent protein kinase type II subunit alpha (Homo sapiens), sequence (Q9UQM7 whole entry): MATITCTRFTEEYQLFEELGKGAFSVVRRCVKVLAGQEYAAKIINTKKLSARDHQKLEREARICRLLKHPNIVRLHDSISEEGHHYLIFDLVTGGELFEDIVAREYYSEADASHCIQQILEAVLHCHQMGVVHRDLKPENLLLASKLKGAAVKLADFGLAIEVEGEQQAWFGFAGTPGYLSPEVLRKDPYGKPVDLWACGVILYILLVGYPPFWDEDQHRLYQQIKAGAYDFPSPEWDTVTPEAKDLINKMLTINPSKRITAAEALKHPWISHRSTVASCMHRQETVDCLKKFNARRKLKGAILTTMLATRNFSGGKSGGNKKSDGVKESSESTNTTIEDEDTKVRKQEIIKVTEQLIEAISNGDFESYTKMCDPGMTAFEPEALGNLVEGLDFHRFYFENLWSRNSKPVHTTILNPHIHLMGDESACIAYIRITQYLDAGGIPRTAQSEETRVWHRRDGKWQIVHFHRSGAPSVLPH
Calcium/calmodulin-dependent protein kinase type II subunit delta (Homo sapiens), sequence (Q13557 whole entry): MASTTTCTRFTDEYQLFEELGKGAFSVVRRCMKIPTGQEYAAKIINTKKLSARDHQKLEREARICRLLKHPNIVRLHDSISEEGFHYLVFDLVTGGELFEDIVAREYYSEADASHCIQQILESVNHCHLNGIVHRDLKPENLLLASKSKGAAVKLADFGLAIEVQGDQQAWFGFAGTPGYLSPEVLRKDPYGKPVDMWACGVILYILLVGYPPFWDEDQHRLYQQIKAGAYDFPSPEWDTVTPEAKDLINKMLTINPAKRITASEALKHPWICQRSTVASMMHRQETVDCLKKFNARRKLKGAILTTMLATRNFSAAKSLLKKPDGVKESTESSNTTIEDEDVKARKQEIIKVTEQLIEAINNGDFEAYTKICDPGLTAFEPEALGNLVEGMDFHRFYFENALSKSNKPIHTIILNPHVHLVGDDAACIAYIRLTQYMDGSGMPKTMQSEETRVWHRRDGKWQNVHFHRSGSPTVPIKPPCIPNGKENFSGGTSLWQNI
MAP kinase-activated protein kinase 2 (Homo sapiens), sequence (P49137 whole entry, looked up): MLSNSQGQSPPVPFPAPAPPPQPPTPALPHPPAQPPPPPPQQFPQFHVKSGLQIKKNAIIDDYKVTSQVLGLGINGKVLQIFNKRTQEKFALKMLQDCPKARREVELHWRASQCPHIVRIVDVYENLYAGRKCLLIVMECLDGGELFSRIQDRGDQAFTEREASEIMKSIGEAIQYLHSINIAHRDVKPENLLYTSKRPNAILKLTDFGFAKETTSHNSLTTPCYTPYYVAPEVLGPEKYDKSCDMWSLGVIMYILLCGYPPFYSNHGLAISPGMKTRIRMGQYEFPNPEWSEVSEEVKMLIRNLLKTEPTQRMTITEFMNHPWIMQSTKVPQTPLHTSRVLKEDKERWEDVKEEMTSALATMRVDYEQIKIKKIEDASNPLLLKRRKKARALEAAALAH
MAP kinase-activated protein kinase 3 (Homo sapiens), sequence (Q16644 whole entry, looked up): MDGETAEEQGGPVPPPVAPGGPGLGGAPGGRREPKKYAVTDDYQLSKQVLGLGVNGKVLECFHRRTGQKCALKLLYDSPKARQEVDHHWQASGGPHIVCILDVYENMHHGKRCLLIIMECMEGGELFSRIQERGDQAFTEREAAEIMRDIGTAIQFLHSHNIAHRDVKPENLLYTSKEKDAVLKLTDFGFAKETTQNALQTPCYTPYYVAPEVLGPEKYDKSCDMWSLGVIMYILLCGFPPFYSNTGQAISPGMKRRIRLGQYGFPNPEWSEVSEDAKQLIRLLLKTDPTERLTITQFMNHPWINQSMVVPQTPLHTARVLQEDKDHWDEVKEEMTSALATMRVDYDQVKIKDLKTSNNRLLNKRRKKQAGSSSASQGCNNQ
Serine/threonine-protein kinase MARK1 (Homo sapiens), sequence (Q9P0L2 whole entry, looked up): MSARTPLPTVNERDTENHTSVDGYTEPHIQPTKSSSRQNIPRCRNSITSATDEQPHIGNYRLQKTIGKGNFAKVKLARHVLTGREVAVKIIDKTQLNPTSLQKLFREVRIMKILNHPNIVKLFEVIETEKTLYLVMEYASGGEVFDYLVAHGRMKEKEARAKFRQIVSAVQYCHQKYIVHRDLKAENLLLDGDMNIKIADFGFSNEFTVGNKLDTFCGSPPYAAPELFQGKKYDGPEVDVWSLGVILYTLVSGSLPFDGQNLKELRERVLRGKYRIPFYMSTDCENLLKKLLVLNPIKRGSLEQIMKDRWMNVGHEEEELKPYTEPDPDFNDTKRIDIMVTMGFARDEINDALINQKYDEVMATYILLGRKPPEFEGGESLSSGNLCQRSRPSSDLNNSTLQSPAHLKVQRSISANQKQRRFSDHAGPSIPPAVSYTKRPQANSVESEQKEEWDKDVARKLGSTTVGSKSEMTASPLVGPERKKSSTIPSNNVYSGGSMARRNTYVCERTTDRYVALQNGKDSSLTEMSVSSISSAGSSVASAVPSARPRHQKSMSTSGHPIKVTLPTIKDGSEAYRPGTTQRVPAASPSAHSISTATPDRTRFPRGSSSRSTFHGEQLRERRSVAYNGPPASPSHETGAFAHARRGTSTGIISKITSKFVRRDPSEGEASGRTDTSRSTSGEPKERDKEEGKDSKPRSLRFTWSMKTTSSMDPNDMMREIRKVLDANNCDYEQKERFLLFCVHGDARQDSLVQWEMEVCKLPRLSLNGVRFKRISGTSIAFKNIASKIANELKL

Row | SMILES | inhibition [1] [%] | inhibition [2] [%] | inhibition [3] [%] | inhibition [4] [%] | inhibition [5] [%] | inhibition [6] [%] | inhibition [7] [%] | inhibition [8] [%] | inhibition [9] [%] | inhibition [10] [%] | inhibition [11] [%] | inhibition [12] [%] | inhibition [13] [%] | inhibition [14] [%] | inhibition [15] [%] | inhibition [16] [%] | inhibition [17] [%] | inhibition [18] [%] | inhibition [19] [%] | inhibition [20] [%]
1 | CNC(=O)c1cc(-c2ccc(F)cc2)cc(-c2ccc(S(=O)(=O)N3CCCC3)cc2)c1N | 1.06 | 3.1 | 3.89 | -1.57 | 1.17 | 8.01 | 11.8 | 6.61 | 8.16 | 10.6 | 9.63 | -1.53 | -0.01 | 4.47 | 5.35 | 7.55 | 9.54 | 2.14 | 3.58 | 1.73
2 | COc1ccc(-c2cc3c(N)ncnc3o2)cc1 | -0.48 | -0.8 | -0.85 | 0.63 | -1.72 | 0.13 | 2.78 | -1.09 | 3.25 | -1.84 | -3.05 | -1.82 | 0.37 | -1.21 | -0.76 | -1.27 | -1.91 | 0.03 | 2.81 | -1.55
3 | CC(=O)NCc1cccc(C#Cc2cncnc2Nc2ccc(OCc3cccc(F)c3)c(Cl)c2)c1 | -0.5 | 0.37 | 1.1 | 1.04 | 2.01 | -3.2 | -4.26 | -4.58 | -3.41 | -6.93 | -8.59 | 1.43 | 6.49 | -2.58 | -3.05 | -4.92 | -5.42 | 1.88 | 2.89 | 1.71
4 | NS(=O)(=O)c1ccc(N/N=C2\C(=O)Nc3ccc4ncccc4c32)cc1 | 7.93 | 4.26 | 18.3 | 1.9 | 2.53 | 7.46 | 41.1 | 5 | 26.3 | 10.9 | 63 | -1.4 | 7.76 | 0.89 | 1.9 | 2.79 | 3.84 | 12.8 | 52.9 | 8.25
5 | Fc1ccc(-c2cc(-c3c[nH]nc3-c3ccccn3)ccn2)cc1 | 2.33 | 2.86 | 4.06 | -2.35 | -4.94 | 1.21 | -0.75 | 4.88 | 5.9 | 0.73 | 3.05 | 1.09 | -1.86 | 2.53 | 2.72 | 7.67 | 18.4 | 4.11 | 3.39 | 2.52
6 | CC(=O)Nc1cccc(C#Cc2cncnc2Nc2ccc(OCc3cccc(F)c3)c(Cl)c2)c1 | 4.52 | 4.28 | 3.37 | 1.57 | 3.24 | -1.89 | -3.6 | -2.67 | -1.77 | -6.34 | -5.4 | 2.03 | -0.73 | -2.08 | -2.08 | -4.18 | -2.89 | 1.42 | 0.83 | 3.81
7 | CCn1c(-c2nonc2N)nc2c(C#CC(C)(C)O)ncc(OC3CCNCC3)c21 | 5.73 | 4.43 | 8.15 | 1.96 | 6.84 | 2 | 4.29 | 2.65 | 7.53 | 4.3 | 5.68 | 0.06 | 3.29 | 1.3 | 3.78 | 3.98 | 4.41 | 20.8 | 74.1 | 21.2
8 | O=S(=O)(CCNCc1ccc(-c2ccc3ncnc(Nc4ccc(OCc5cccc(F)c5)c(Cl)c4)c3c2)o1)c1ccccc1 | 2.35 | 3.72 | 4.42 | -0.6 | 0.28 | 7.26 | 10.1 | 2.55 | 3.38 | 8.91 | 6.96 | 1.44 | 2.85 | 2.31 | 2.57 | 7.71 | 7.76 | 3.69 | 5.01 | 3.94
9 | COc1ccc2[nH]c3c4[nH]c5ccc(OC)cc5c4c4c(c3c2c1)C(=O)NC4=O | 22.9 | 17.4 | 57.6 | -5.78 | -3.69 | 22.4 | 65.6 | 81.2 | 83.4 | 2 | 24.8 | 1.24 | 2.81 | 2.61 | 5.29 | 5.01 | 6.04 | 7.99 | 38.8 | 3.92
10 | O=C(O[C@H]1CN[C@H](C#Cc2cc3ncnc(Nc4ccc(Cc5ccccc5)cc4)c3s2)C1)N1CCOCC1 | -1.9 | 1.04 | -0.85 | -0.04 | -2.21 | 1.79 | 0.1 | 0.28 | 0.95 | 4.84 | 2.13 | -0.4 | 2.31 | 0.76 | -0.1 | 3.66 | 3.19 | 1.63 | 2.56 | 2.46
11 | c1cc(-c2cnn3nc(N4CCOCC4)ccc23)nc(NC2CC2)n1 | 6.53 | 3.77 | 9.6 | 1.3 | 2.07 | 3.63 | 1.64 | 3.07 | 7.4 | 3.51 | 3.38 | -0.25 | -2.52 | 1.29 | 1.97 | 5.27 | 6.31 | 3.55 | 10.3 | 4.76
12 | CCc1nn2ncccc2c1-c1ccnc(NC2CC2)n1 | 3.03 | 2.51 | 4.18 | 3.71 | 2.48 | 2.02 | 2.69 | 1.64 | 3.66 | 3.5 | 1.38 | -1.54 | 2.15 | 1.44 | 2.07 | 1.73 | 2.3 | 0.89 | 2.47 | 0.47
13 | Fc1cccc(COc2ccc(Nc3ncnc4sc(-c5ccco5)cc34)cc2Cl)c1 | -2.48 | 3.02 | 1.67 | -1.87 | -2.46 | 10.1 | 12.5 | 7.63 | 8.84 | 13.2 | 11.1 | -1.11 | 4.98 | 5.73 | 4.4 | 9.64 | 11 | 2.72 | 5.69 | 3.1

Source: ChEMBL document CHEMBL1961873, “Compounds: GSK PKIS; Assays: Nanosyn kinase panel” (2012)
